Data taken from PubChem BioAssay AID1851 (National Center for Advancing Translational Sciences (NCATS), 2009).
The campaign covered roughly 16,000 compounds. About 5,700 (36%) were called active. Inconclusive results (about 24%) are left out. Calls come from the whole dose curve; as a rule, active = well fitted curve in the direction sought with a large enough effect; inconclusive = small, poorly fitted or top-dose-only effect, or effect the other way; inactive = no such curve, though single readings can be large or run the other way. Some of the results follow.
% is set by controls: 0 for no effect and ±100 for the full control effect.

The compounds below were run against Cytochrome P450 1A2 (Homo sapiens) (UniProt P05177) (assay: Cytochrome panel assay with activity outcomes). Conditions: recombinant CYP, pro-luciferin dealkylation, luminescence, p450-cyp1a2; series mostly up to 57.1 µM; activity, negative = inhibition: at the top concentration.
Sequence of Cytochrome P450 1A2 (Homo sapiens) (P05177 whole entry, looked up): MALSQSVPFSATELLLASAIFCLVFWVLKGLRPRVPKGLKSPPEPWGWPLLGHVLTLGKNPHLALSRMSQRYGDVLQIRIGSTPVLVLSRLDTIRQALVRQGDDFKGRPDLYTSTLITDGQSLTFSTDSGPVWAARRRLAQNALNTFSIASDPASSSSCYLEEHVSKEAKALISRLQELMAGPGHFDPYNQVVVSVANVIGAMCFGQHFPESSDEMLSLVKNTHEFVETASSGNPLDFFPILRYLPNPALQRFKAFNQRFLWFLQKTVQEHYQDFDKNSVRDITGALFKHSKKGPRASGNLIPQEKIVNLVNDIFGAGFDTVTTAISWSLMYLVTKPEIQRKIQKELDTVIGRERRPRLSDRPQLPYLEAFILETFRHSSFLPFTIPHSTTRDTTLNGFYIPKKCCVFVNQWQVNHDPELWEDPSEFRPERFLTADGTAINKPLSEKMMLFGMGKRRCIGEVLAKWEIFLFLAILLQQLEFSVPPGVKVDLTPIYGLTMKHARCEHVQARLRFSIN
`CC1=N[C@@](C)(COC(=O)[C@]2(C)N[C@](C)(CO)CO2)COC1=O` was tested, and the activity, negative = inhibition was 6.88% [at 2.29 µM] (inactive).
With `CC(C)CN1CCC2(CC1)CCN(C(=O)c1ccncc1)CC2` the “activity, negative = inhibition” value was 7.78% (inactive).
`CC1(C)Oc2cc(N)c([N+](=O)[O-])cc2O1` was tested, and the AC50 was 8.91 µM (active).
`CCOC(=O)c1sc(N(Cc2ccccc2)C(=O)CN2C(=O)CN(C)C2=O)nc1C` was tested, and the AC50 was 20 µM (active).
`CCOc1c2ccc(C(=O)NCCc3cccs3)cc2nn1CC` was tested, and the AC50 was 8.91 µM (active).
In the case of `COc1ccc(-c2cc(-c3c(O)c(OC)c4occc4c3OC)[nH]n2)cc1OC`, the AC50 is reported as 6.31 µM (active).
`C=CCn1c(C)cc(C(=O)CN2C(=O)c3ccccc3C2=O)c1C` was tested, and the “activity, negative = inhibition” value was 0.647% (inactive).
For `CSC1=N/C(=C\c2ccc(Br)o2)C(=O)S1`, the AC50 was 3.55 µM (active).
With `COCC(=O)N1CCC2(CC1)CCN(C(c1ccccc1)c1ccccc1)CC2` the “activity, negative = inhibition” value was 5.84% (inactive).
With `COc1ccccc1C(=O)N1CCN(c2ccccn2)CC1` the “activity, negative = inhibition” value was -22.5% (inactive).
In the case of `OCCCSCCO`, the activity, negative = inhibition is reported as -19.1% [at 2.29 µM] (inactive).
In the case of `O=C(O)c1c2c(c(O)c3c1CN(C1CCCCC1)CO3)OCN(C1CCCCC1)C2`, the activity, negative = inhibition is reported as 3.18% [at 11.4 µM] (inactive).
`C[C@@H]1CC[C@@H]2C(=O)N3[C@@H](CC[C@@H](C)[C@@H]3c3ccc(-c4ccco4)cc3)C(=O)N2[C@H]1c1ccc(-c2ccco2)cc1` was tested, and the activity, negative = inhibition was -4.34% [at 11.4 µM] (inactive).
In the case of `COc1ccccc1CNC(=O)C/C(C)=N/NC(=O)Cc1ccccc1`, the “activity, negative = inhibition” value is reported as -20.9% (inactive).
For `COc1ccc(C(=O)Nc2ccc(C(=O)OCC(=O)c3ccccc3)cc2)cc1`, the “activity, negative = inhibition” value was -1.73% (inactive).
For `Nc1ccc(C(=O)N/N=C/c2ccccc2)cc1`, the AC50 was 25.1 µM (active).
In the case of `O=C(NNC(=O)c1ccccc1)C(=O)N1CCCCC1`, the “activity, negative = inhibition” value is reported as -0.824% (inactive).
With `O=C(O)CNCCc1ccccc1` the activity, negative = inhibition was -1.5% [at 11.4 µM] (inactive).
`COc1ccc(NS(=O)(=O)c2cc(-c3nnnn3C)ccc2OC)cc1` was tested, and the “activity, negative = inhibition” value was -12% (inactive).
`O=C(C1CCN(S(=O)(=O)N2CCOCC2)CC1)N1CCN(Cc2ccccc2)CC1` was tested, and the “activity, negative = inhibition” value was 4.96% (inactive).
For `CNCCc1ccccn1`, the activity, negative = inhibition was -3.65% [at 25.6 µM] (inactive).
`O=C(CCNc1cccc(Cl)c1)c1cccs1` was tested, and the AC50 was 10 µM (active).
With `CSc1nc(Oc2ccc(F)cc2)c2ccccc2n1` the AC50 was 0.794 µM (active).
